# Results from PubChem BioAssay AID624498 (National Center for Advancing Translational Sciences (NCATS), 2012).
# Active and inactive are the calls of the source.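 How the source made its calls: active means a band for the stress protein GRP78 appears on a western blot of treated cells; inactive means no band seen on the blot.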
# Test: Hit Validation Western Blot Assay for Inducers of ERSR: Assessment of GRP78 Upregulation
# Conditions: cells, 4-24 h
# Excerpt: Primary protein unfolding takes place for many diseases, including diabetes and hypoxia, , and triggers a reaction in the cells called ER stress response (ERSR). ). ERSR is designed as a repair mechanism, but ultimately leads to cell death via apoptosis if conditions triggering protein unfolding persist (1). The molecular clue to ERSR activation is the enhancement of the expression of key molecular chaperones, including the glucose regulated protein (GRP) 78. GRP78 is the main sensor for protein folding and the main actuator of the ERSR. In a collaboration between the Southern Research Institute and the NIH Chemical Genomics Center, a cell based screen was developed that reliably uses GRP78 as a sensor to identify small molecules as inducers of ERSR. In resting conditions, GRP78 binds proteins and acts as a natural repressor. Once unfolded proteins are present in the ER, GRP78 releases some of the repressors and binds to the unfolded proteins. The release of the repressors executes the ERSR program. Using a human glioma cell line in a miniaturized, luminescent format, a high-throughput screen was developed to identify actuators of the ERSR. In this assay, hits identified in the primary ERSR screen were characterized for their effects on wild type GRP78 upregulation using a western blot secondary assay. NIH Chemical Genomics Center [NCGC] […]
row,SMILES,outcome
1,Cc1noc(C)c1C(=O)N1CCC2(CCCN(C(c3ccccc3)c3ccccc3)C2)CC1,active; yes
